This passage reports growth results from PubChem BioAssay (NCI).

About 83,000 compounds went through this panel and 20% of them were active in at least one assay; those are over-represented in the sample as a whole.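 Activity criterion: percent growth below 10, measured after cells in 96-well plates were exposed to a single compound concentration for 48 hours.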 Values without a mark were called inactive. Calls of active or inactive are those of the source.

For this assay, the system named is OVCAR-4 ovarian. Kind of assay: NCI-60 one-dose screen, 48 h (100 = growth as untreated, 0 = no growth, -100 = all killed). The conditions noted are these: 10 µM.
In the case of `O=C1Nc2ccc(F)cc2/C1=C/c1cccc(OCc2ccccc2)c1`, the growth is 36.4%.
Then `Cc1ccc(NC(=O)c2ccc(-n3c(=O)[nH]c4ccccc4c3=O)cc2)cc1`, with 98.8%; and `O=C(Nc1ccncc1)c1ccc(-n2c(=O)[nH]c3ccccc3c2=O)cc1`, with 93.3%; and `Cc1ccc(-c2cc(-c3cc4ccccc4nc3Cl)[nH]c(=S)n2)cc1`, with 80.6%.
Consider `O=C(c1ccc(Cl)cc1)C1[C@H](c2ccc(Br)cc2)[C@@H](c2ccccc2)NC12C(=O)Nc1ccc(Cl)cc12` (stereo partly drawn), for which the growth is 3.2% (active).
As for `O=C(O)CCCCCCCCCCN1C(=O)/C(=C/c2cnc(-c3ccc(Cl)cc3)s2)SC1=S`, the growth is 67%.
To `CN1CCN(c2ccc(Nc3nc(N4CCN(S(=O)(=O)c5ccc(Cl)cc5)CC4)c4sccc4n3)cc2)CC1` belongs -82.6% (active); to `CN1CCN(c2ccc(C(=O)/C=C/c3cc(Br)ccc3F)cc2)CC1`, 59.6%.
`O=c1nc(-c2ccccc2)cc(-c2cc3ccccc3nc2Cl)[nH]1`: the growth was 80.6%.
Then `CC1=C2C(=C[C@@](C)(CO)[C@@H]2O)/C(=N\N)[C@](C)(O)C12CC2`, with -21.7% (active); and `O=C(c1ccc(O)cc1)C1[C@H](c2ccc(Br)cc2)[C@@H](c2ccccc2)NC12C(=O)Nc1ccc(Br)cc12` (stereo partly drawn), with 14.3%.
Consider `COc1ccc(C=CC(=O)c2ccc(-n3c(C)nc4c(cnn4-c4ccccc4)c3=O)cc2)cc1`, for which the growth is 65.7%.
Then `O=C(c1ccc(O)cc1)C1[C@H](c2ccccc2Br)[C@@H](c2ccccc2)NC12C(=O)Nc1ccc(Cl)cc12` (stereo partly drawn), with 17%.
`O=C(c1ccccc1)n1ccc(-c2cc3cc(Br)ccc3oc2=O)n1`: the growth is 26.2%.
`C#Cc1ccc(S(=O)(=O)Nc2cccc(-c3csc(NC(C)=O)n3)c2)cc1`: the growth was 59.7%.
Consider `O=C(N/N=C/c1ccc(-c2cccc([N+](=O)[O-])c2)o1)c1[nH]c2ccc(Br)cc2c1-c1ccccc1`, for which the growth was 45.5%.
As for `O=C(Nc1nc2ccc([N+](=O)[O-])cc2s1)Nc1cc(Cl)ccc1I`, the growth was 0.91% (active).
On to `C=C(c1ccc(OC)c(N)c1)c1cc(C)nc2ccccc12`, for which the growth was 57.8%.
To `CNC(=O)c1cccc(N2CCc3c2ccc(NC(=O)Nc2ccc(N4CCN(C)CC4)c(C(F)(F)F)c2)c3F)c1` belongs -86.1% (active).
Take `COc1ccc([C@H]2C(C(=O)c3ccc(Cl)cc3)C3(N[C@@H]2c2ccccc2)C(=O)Nc2ccc(Br)cc23)cc1` (stereo partly drawn): the growth was 17.2%.
On to `CN1CCN(Cc2ccc(C(=O)Nc3cccc(Nc4ccc5cc(O)ccc5n4)c3)cc2C(F)(F)F)CC1`, for which the growth was 6.75% (active).
With `Brc1ccc(/C=N/Nc2ncnc3sc4c(c23)CCN(Cc2ccccc2)C4)cc1`, the growth was 43.7%.
To `COc1ccc(C(C)=C(c2ccc(OCCCN(C)C)cc2)c2ccc(OCCCN(C)C)cc2)cc1` belongs -94.6% (active); to `C=C(C)[C@@H]1CC[C@]2(C(=O)OC)CC[C@]3(C)[C@H](CC[C@@H]4[C@@]5(C)CC[C@H](N)C(C)(C)[C@@H]5CC[C@]43C)[C@@H]12`, -93.1% (active).
`CS(=O)(=O)Nc1ccc(-c2ccc3c(c2)ncn3-c2ccc(NC(=O)Nc3ccc(Br)cc3)cc2)cc1`: the growth was 18.1%.
Consider `CCCS(=O)(=O)c1oc(-c2ccc(F)cc2)nc1S(=O)(=O)c1ccc(F)cc1`, for which the growth is -90.7% (active).
`CC(C)CCSc1nc(NC2CC2)c(C#N)c(-c2ccc(C(C)C)cc2)n1`: the growth was 112%.
On to `Cc1ccc(-c2nc3ccc(C(=O)N=Nc4c(O)[nH]c5ccc([N+](=O)[O-])cc45)cc3[nH]2)cc1`, for which the growth was 55.2%.
